# Bioassay records deposited in PubChem BioAssay by National Center for Advancing Translational Sciences (NCATS).
# TRPML1 inh: qHTS for Inhibitors of the Human Mucolipin Transient Receptor Potential 1 (TRPML1); Mucolipin-1 (Homo sapiens), Q9GZU1; AID 624415, 2012; TRPML1-inducible cells, Ca2+ dye fluorescence, FDSS; active compounds read low; inhibition of EC80 agonist-evoked calcium signal; 390,000 compounds, 0.02% hits; activity change, negative = inhibition, % (no concentration beside the values); in the data active = activity change below about -50%; inconclusive = between about -30% and that limit;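 also: stimulus is agonist 54-4 at its EC80 concentration; % is scaled to controls: 0 for no effect and ±100 for the full control effect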
# Target sequence (Q9GZU1 whole entry, looked up): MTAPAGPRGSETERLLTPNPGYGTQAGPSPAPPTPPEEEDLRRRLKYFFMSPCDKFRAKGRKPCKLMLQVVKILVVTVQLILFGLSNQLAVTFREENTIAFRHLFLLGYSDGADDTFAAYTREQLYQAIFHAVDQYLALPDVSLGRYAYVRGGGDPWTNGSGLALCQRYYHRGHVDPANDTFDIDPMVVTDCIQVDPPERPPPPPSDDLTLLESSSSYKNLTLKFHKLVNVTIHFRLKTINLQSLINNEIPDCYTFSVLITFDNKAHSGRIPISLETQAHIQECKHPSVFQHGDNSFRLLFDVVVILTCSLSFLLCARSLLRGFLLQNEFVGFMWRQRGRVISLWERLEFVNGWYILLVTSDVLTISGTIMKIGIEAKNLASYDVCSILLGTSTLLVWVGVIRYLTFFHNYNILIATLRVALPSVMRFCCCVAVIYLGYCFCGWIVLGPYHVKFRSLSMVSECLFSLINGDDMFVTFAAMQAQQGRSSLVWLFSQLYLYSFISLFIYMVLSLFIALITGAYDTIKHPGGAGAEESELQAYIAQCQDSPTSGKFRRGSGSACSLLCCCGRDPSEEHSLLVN
#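 Calcium fluorescence in TRPML1-DL cells induced overnight with Tet: a 110 s read after compound pin addition, then a 110 s antagonist read after challenge with 54-4 at 4 uM final (EC80).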
# TRPML1 agonist: qHTS for Agonists of the Human Mucolipin Transient Receptor Potential 1 (TRPML1); TRPML1-expressing cells, Ca2+ dye fluorescence, FDSS; activation, % (test concentration not listed); 410,000 compounds, 0.12% hits; Mucolipin-1 (Homo sapiens), Q9GZU1; in the data active = activation above about 50%; inconclusive = mostly about 30% to 49%; also: 0% is about no effect
#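 In this qHTS format, compounds were pin-transferred onto Ca8-dye-loaded TRPML1-DL cells induced with Tet overnight, and intracellular Ca2+ fluorescence was recorded kinetically for 110 s after a 10 s baseline. A subsequent 4uM final 54-4 (EC80) addition followed by a second 110 s read served as the antagonist phase.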
# TRPV1 ag: HTS Assay for Compounds that Act as Agonists of the Vanilloid Receptor 1; AID 540275, 2011; activation, % at 8.33 µM; TRPV1-expressing cells, Fluo-8 calcium influx, agonist mode; 320,000 compounds, 0.19% hits; Transient receptor potential cation channel subfamily V member 1 (Homo sapiens), Q8NER1; in the data active = activation above about 80%; inconclusive = between about 30% and that limit; also: 0% is about no effect
#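 Fluo-8 calcium influx in TRPV1-expressing cells, kinetic read (ex 480/em 520 nm). Compound added and read 3 min for agonist activity, followed by capsaicin at EC20 final and 2 min further read for enhancement.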
# TRPV1 potentiator: HTS Assay for Compounds that Act as Potentiators of the Vanilloid Receptor 1; AID 540277, 2011; Transient receptor potential cation channel subfamily V member 1 (Homo sapiens), Q8NER1; 320,000 compounds, 0.02% hits; potentiation, % at 8.33 µM; TRPV1-expressing cells, Fluo-8 calcium influx, capsaicin EC20 potentiation; in the data active = potentiation above about 80%; inconclusive = between about 30% and that limit; also: 0% is about no effect
#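 TRPV1-expressing cells were cultured overnight at 35.5C and loaded with Fluo-8 calcium dye for 40 to 90 min at room temperature. After a 10 s baseline, compound was added and calcium influx was read kinetically for 3 min (ex 480/em 520 nm).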
# Numbers without * were called inactive; ? = inconclusive; . = no result given. Only some compounds are listed: those with a hit (about 0.27% of all), similar ones and a draw of the others.
SMILES,TRPML1 inh,TRPML1 agonist,TRPV1 ag,TRPV1 potentiator
CCOC(=O)c1ccccc1NC(=O)c1sc2ncn(Cc3cccc(F)c3)c(=O)c2c1C,-17.7,-0.6,.,.
Cc1ccc(N2C(=O)c3cccc4c(N)ccc(c34)C2=O)c2cccnc12,-0.2,90.4*,94.1*,-7.8
C=CC(=O)N1CCC[C@@H](n2nc(-c3ccc(Oc4ccccc4)cc3)c3c(N)ncnc32)C1,.,1.3,.,.
COc1cccc(N2CCN(c3ncnc4c3c(-c3ccccc3)cn4-c3cccc(C(F)(F)F)c3)CC2)c1,-17.8,53.1*,.,.
COc1ccc(NC(=O)/C(C#N)=C\c2ccc(N3CCOCC3)o2)cc1,1.8,65.4*,?,-11.4
CCCCNc1c(-c2ccc(OC)c(SC3CCCCC3)c2)nc2cc(C)ccn12,7.8,-0.3,87.7*,5.7
CC(C)(C)c1cc(C(=O)NNC(=O)c2ccc(Cl)cc2)no1,-6.2,0.3,81.7*,-26.3
O=C(Nc1ccncc1)C1CCN(S(=O)(=O)c2ccccc2)CC1,13.7,-0.2,-3.4,2.4
COc1ccc(CC(=O)NCc2ccc(-n3cccc3)cc2)cc1OC,4.7,-1.2,80.8*,-24.1
CC(C)(C)c1cc(CCC(=O)Nc2ccncc2)cc(C(C)(C)C)c1O,5.8,-0.1,.,.
Cn1c(=O)c(NC2CCCCC2)c2c3c(cccc31)C(=O)c1ccccc1-2,?,100.0*,89.0*,15.2
Clc1ccccc1CN(Cc1ccccc1)C(c1cccs1)c1nnnn1C1CCCC1 (centres undefined),16.0,0.3,28.3,1.3
Cc1cc(C)n2nc(C(=O)N3CCCC(Nc4ccc(C(C)C)cc4)C3)cc2n1 (centres undefined),-3.1,-0.9,86.0*,-2.2
O=C(Nc1ccccc1)c1csc(-c2ccccc2)n1,5.3,3.1,84.9*,22.6
Cc1nc2ccc(C(=O)N3CCC(O)(Cc4ccccc4)CC3)cn2c1N(C)C(=O)CCc1ccccc1,.,-0.4,.,.
CC(C)(C)C(=O)NC(=S)NNC(=O)c1ccc(Cl)cc1Cl,19.3,65.9*,?,-11.6
CN(CCc1ccccc1)C(c1cc2ccccc2o1)c1nnnn1C(C)(C)C (centres undefined),.,69.8*,.,.
O=c1ccc2c(-c3ccccc3)c3ccc(O)cc3oc-2c1,?,139.4*,1.6,-3.7
Cc1cc(C)cc(NCc2nnc3n2CCCCC3)c1,-0.3,0.8,.,.
CCc1ccc(NC(=O)c2cc3ccccn3n2)cc1,14.1,-1.4,.,.
N#C/C(=C/c1ccc(-c2ccc(S(N)(=O)=O)cc2)o1)C(=O)Nc1ccccc1,-16.9,1.0,-1.1,10.6
O=C(/C=C/c1ccc(Cl)cc1)NCc1ccncc1,2.8,1.4,81.5*,-7.3
Cc1ccnc(NC(=O)C2CCN(S(=O)(=O)c3ccc(Cl)c(C(F)(F)F)c3)CC2)c1,8.8,2.2,7.9,-1.8
COc1cccc(Nc2nc3ccc(C)cc3nc2-n2nc(C)cc2C)c1,-9.1,-0.3,.,.
C=CCOc1c(Br)cc(CNc2ccc3[nH]c(=O)[nH]c3c2)cc1OCC,11.1,-0.3,86.8*,-1.2
SMILES,TRPML1 inh,TRPML1 agonist,TRPV1 ag,TRPV1 potentiator
Cc1nc(N2CCN(c3ccccn3)CC2)c2c(C)c(C(=O)Nc3ccc(Br)cc3C)sc2n1,1.3,55.5*,-2.3,10.8
O/N=C(/C[n+]1cccc(Br)c1)c1ccc2ccccc2c1,.,-1.1,.,.
O=C(NCCc1ccc(Cl)cc1)c1cccs1,-12.5,2.8,81.5*,-12.9
CCCCN1C(=O)C(CC(=O)NCc2cccs2)CC(C(=O)N(C)C)=C1C (centres undefined),-53.4*,0.2,.,.
CCCCCn1c(=O)[nH]c2cc(C(=O)NCc3ccc(OC)cc3)ccc2c1=O,-2.4,0.2,.,.
COc1cc2c(cc1OC)C(C(=O)Nc1ccccn1)C(c1cccnc1)N(C)C2=O (centres undefined),-52.4*,1.3,-2.1,15.1
CCN(C(=O)CSc1nc2cc(C(=O)O)ccc2c(=O)n1-c1ccccc1F)C1CCS(=O)(=O)C1 (centres undefined),9.0,0.3,.,.
O=C(CCSCc1cnn(-c2ccccc2)c1-n1cccc1)NCc1ccc(Cl)cc1,31.8,6.5,.,.
O=C1NNC(c2ccccc2)=N/C1=C\c1ccco1,-11.2,-0.4,0.6,9.0
CNc1ccc(/C=C/c2ccnc3ccccc23)cc1,.,24.1,.,.
O=C(c1cc(COc2ccc(F)cc2Cl)on1)N1CCC(c2ccncc2)CC1,33.6,0.9,85.6*,5.5
COC(=O)c1cccc(NC(=O)c2ccc3c(c2)C(=O)N(C(C)(C)C)C3=O)c1,-0.2,2.3,107.3*,-12.4
CCn1c(C)c(C)c2cc(C(=O)NCCc3cc(OC)c(OC)c(OC)c3)ccc21,13.1,2.2,.,.
